# Structures can show the parent of a compound that is named as a salt.
# Test system: FLX1 + dox-induced PRKAR1A G325D
# Assay: difference in log2 fold change of viability vs plate median (dox-induced PRKAR1A G325D minus uninduced); higher = compound less effective when PKA is inhibited
# Details: concentration: not stated (2 or 5 uM); 5 days
# Description: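 For each plate a log2 fold change vs the plate median was derived, and the values without dox were subtracted from those with dox, averaged over three biological replicates.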
row,SMILES,difference in log2 fold change of viability
1,CS(=O)(=O)CCNCc1ccc(-c2ccc3ncnc(Nc4ccc(OCc5cccc(F)c5)c(Cl)c4)c3c2)o1 [Lapatinib],0.129
2,COc1cc2ncnc(Oc3ccc(CC(=O)Nc4cnn(C(C)C)c4)cc3)c2cc1OC,-0.126
3,COc1cc(Nc2ncc(F)c(Nc3ccc4c(n3)NC(=O)C(C)(C)O4)n2)cc(OC)c1OC [R406 (free base)],-0.334
4,CNC(=O)CN1CCC(Oc2cc3c(Nc4cccc(Cl)c4F)ncnc3cc2OC)CC1 [Sapitinib (AZD8931)],-0.745
5,"CC[C@H](CO)Nc1nc(NCc2ccccc2)c2ncn(C(C)C)c2n1 [Roscovitine (Seliciclib,CYC202)]",0.0426
6,O=C(NCCCNc1nc(Nc2cccc(NC(=O)N3CCCC3)c2)ncc1I)c1cccs1,0.621
7,N[C@@H]1CCCN(c2c(/C=C3\SC(=O)NC3=O)cccc2-c2ccccc2)C1,0.132
8,FC(F)(F)c1ccc(/C=C/c2nc(COc3ccc(CCCCn4ccnn4)cc3)co2)cc1 [Mubritinib (TAK 165)],0.102
9,N=C(N)NC(=N)NCCc1ccccc1 [Phenformin HCl],-0.0569
10,COc1ccc(-c2ccc3c(N4CCOC[C@@H]4C)nc(N4CCOC[C@@H]4C)nc3n2)cc1CO,1.55
11,CN1CC[C@H](c2c(O)cc(O)c3c(=O)cc(-c4ccccc4Cl)oc23)[C@H](O)C1 [Flavopiridol HCl],0.222
12,O=c1c(O)c(-c2ccc(O)c(O)c2)oc2cc(O)cc(O)c12 [Quercetin],-0.0725
13,CCn1c2ccccc2c2cc(Nc3ccnc(NCCCN4CCOCC4)n3)ccc21,0.808
14,CCc1nc(-c2cccc(C)c2)c(-c2ccnc(NC(=O)c3ccccc3)c2)s1,0.387
15,"Cc1cc(Nc2cc(N3CCN(C)CC3)nc(Sc3ccc(NC(=O)C4CC4)cc3)n2)n[nH]1 [Tozasertib (VX-680, MK-0457)]",-0.00164
16,CS(=O)(=O)N1CCc2c(-c3cnc(N)nc3)nc(N3CCOCC3)nc21,0.207
17,O=C(Nc1cc(C(F)(F)F)cc(C(F)(F)F)c1)c1cc(Cl)ccc1O,-0.138
18,CCc1cncnc1N1CCN(Cc2nc3ccc(C(F)(F)F)cc3[nH]2)CC1,-1.55
19,CCCCOc1c(C(=O)c2c(F)cc(C)cc2F)c[nH]c2nncc1-2,0.486
20,COc1cc2ncnc(Nc3cccc(Cl)c3)c2cc1OC [AG-1478 (Tyrphostin AG-1478)],0.0422

row,SMILES,difference in log2 fold change of viability
1,C#Cc1cccc(Nc2ncnc3cc(OC)c(OCCCCCCC(=O)NO)cc23)c1,-0.131
2,NC(=O)c1ncn([C@@H]2O[C@H](CO)[C@@H](O)[C@H]2O)c1N [AICAR (Acadesine)],-0.0733
3,CC1(COc2ccc3c(c2)ncn3-c2ccc3cccc(N4CCC(N)CC4)c3n2)COC1,-0.0241
4,Nc1nc(N)c2nc(-c3cccc(O)c3)c(-c3cccc(O)c3)nc2n1,0.117
5,O=S(=O)(NCCNC/C=C/c1ccc(Br)cc1)c1cccc2cnccc12,-0.243
6,CNC(=O)c1cc(COc2nnc(Nc3ccc(Cl)cc3)c3ccoc23)ccn1 [Telatinib],0.0582
7,N#C/C(=C(/N)Sc1ccc(N)cc1)c1ccccc1C(F)(F)F,0.1
8,COc1ccc(S(=O)(=O)N(C(C)=O)c2ccccc2/C=C/c2cc[n+]([O-])cc2)cc1,0.0942
9,CC1(C)CNc2cc(NC(=O)c3cccnc3NCc3ccncc3)ccc21 [Motesanib Diphosphate (AMG-706)],0.326
10,CO[C@H]1C[C@@H]2CC[C@@H](C)[C@@](O)(O2)C(=O)C(=O)N2CCCC[C@H]2C(=O)O[C@H]([C@H](C)C[C@@H]2CC[C@@H](OCCO)[C@H](OC)C2)CC(=O)[C@H](C)/C=C(\C)[C@@H](O)[C@@H](OC)C(=O)[C@H](C)C[C@H](C)/C=C/C=C/C=C/1C [Everolimus (RAD001)],-1.32
11,CNC(=O)c1cc(Oc2ccc(NC(=O)Nc3ccc(Cl)c(C(F)(F)F)c3)c(F)c2)ccn1 [Regorafenib (BAY 73-4506)],-0.347
12,O=C1c2ccc(Nc3ccc(F)cc3F)cc2CCc2ccc(OC[C@H](O)CO)cc21 [Skepinone-L],0.71
13,CS(=O)(=O)c1cccc(CNc2nc(Nc3ccc4c(c3)CCC(=O)N4)ncc2C(F)(F)F)c1,-0.0481
14,CNC(=O)c1cccc(-c2ccc3c(N4CCOC[C@@H]4C)nc(N4CCOC[C@@H]4C)nc3n2)c1 [Vistusertib (AZD2014)],0.675
15,CNC(=O)c1cc(Oc2ccc(NC(=O)Nc3ccc(Cl)c(C(F)(F)F)c3)cc2)ccn1 [Sorafenib],0.0478
16,COC(=O)c1ccc2c(c1)NC(=O)/C2=C(\Nc1ccc(N(C)C(=O)CN2CCN(C)CC2)cc1)c1ccccc1 [Nintedanib (BIBF 1120)],-4.27
17,CC(C)(O)CC(=O)NCCn1ccc2ncnc(Nc3ccc(Oc4cccc(C(F)(F)F)c4)c(Cl)c3)c21,-0.173
18,NCC(=O)Nc1ccc(-n2nc(C(F)(F)F)cc2-c2ccc3c(ccc4ccccc43)c2)cc1,0.186
19,CN1CCN(c2nc(C3=C(c4c[nH]c5ccccc45)C(=O)NC3=O)c3ccccc3n2)CC1 [Sotrastaurin],-0.157
20,C[C@H]1[C@H](C)CC[C@]2(C(=O)O)CC[C@]3(C)C(=CC[C@@H]4[C@@]5(C)C[C@@H](O)[C@H](O)[C@@](C)(CO)[C@@H]5CC[C@]43C)[C@H]12 [Asiatic Acid],-0.0847
